High-throughput results: PubChem BioAssay, Fisher Drug Discovery Resource Center
Shown is part of a subset that was picked to be rich in hits.
mcGAS MS inh = mouse cGAS inhibition by mass spec; Q8C6L5; recombinant mouse cGAS, cGAMP by RapidFire MS; inhibition, % at 12.5 µM; 130,000 compounds, 0.18% hits; AID 1259397;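 active = inhibition of cGAS enzyme activity at or above 60%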;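 note: enzyme stimulated by 45 bp dsDNA with ATP and GTP substrates; cGAMP share of summed cGAMP plus half ATP and half GTP signals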
Target sequence (Q8C6L5 whole entry, looked up): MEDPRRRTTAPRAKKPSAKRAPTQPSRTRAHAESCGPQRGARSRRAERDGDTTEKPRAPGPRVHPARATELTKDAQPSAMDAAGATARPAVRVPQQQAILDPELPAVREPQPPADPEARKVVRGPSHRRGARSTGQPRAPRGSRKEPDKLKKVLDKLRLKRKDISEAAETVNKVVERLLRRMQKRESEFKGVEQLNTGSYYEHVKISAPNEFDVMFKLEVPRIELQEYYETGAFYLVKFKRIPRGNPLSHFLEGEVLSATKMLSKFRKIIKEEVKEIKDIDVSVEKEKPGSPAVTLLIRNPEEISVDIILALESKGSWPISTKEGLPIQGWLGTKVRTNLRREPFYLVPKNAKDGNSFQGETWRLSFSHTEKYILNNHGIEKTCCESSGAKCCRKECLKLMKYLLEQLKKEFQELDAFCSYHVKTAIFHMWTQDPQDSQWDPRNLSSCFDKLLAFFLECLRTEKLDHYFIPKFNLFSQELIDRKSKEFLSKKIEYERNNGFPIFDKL
Large screens that a line does not name were inactive; ! = a repeat was not active.

CCCn1c(SCC(O)c2ccccc2Cl)n[nH]c1=O (stereo not given)	none
C=CCn1c(SCC(=O)OC)nc2sc3c(c2c1=O)CCCC3	none
OC1CCN(Cc2nnnn2-c2ccccc2Br)CC1	none
Cc1ccccc1CN1C(=O)CON=C1c1ccc(N(C)C)cc1	none
Cc1ccc(-c2nnc(CN3CCC(Oc4ccncc4)CC3)o2)cc1	none
O=c1[nH]c2c(-c3nc4ccccc4s3)c(O)cn2c2sc3c(c12)CCCC3	none
CC(C)c1nc2oc3ccccc3c(=O)c2c(=O)n1-c1ccccc1	none
CC(C)(O)CCOc1ccccc1S(=O)(=O)C(F)(F)F	mcGAS MS inh 72
CCn1cc(C(=O)O)c(=O)c2cc3c(cc21)OCO3	none
COc1ccccc1OC(C)(C)C(=O)N1CCN(C)C(C(=O)O)C1 (stereo not given)	mcGAS MS inh 82!
CC1C(c2cccs2)=[N+]([O-])C(C)(c2ccc(Br)cc2)N1O (stereo not given)	none
COc1ccc(CC(=O)Nc2n[nH]c(-c3ccc(C)cc3)n2)cc1	none
N#Cc1cccc(NC(=O)N2CCN(c3ccc(C#N)cc3F)CC2)c1	none
Nc1c(C=C2C=C([N+](=O)[O-])C=C(Br)C2=O)c(=O)nc2sc(-c3ccccc3)nn12	none
Fc1ccc(N2CCC(N3CCC4(CCCN(CC5CC5)C4)C3)CC2)cc1F (stereo not given)	none
Cc1c(C(=O)NCc2ccc3c(c2)OCCO3)sc(=O)n1Cc1ccc(C(F)(F)F)o1	none
O=c1c(O)c(-c2cc(O)c(O)c(O)c2)oc2cc(O)cc(O)c12	mcGAS MS inh 94
Cc1ccc(C2=N/C(=C\C=C\c3ccccc3)C(=O)O2)cc1	none
O=c1c2ccccc2nc2c3ccccc3c(NCc3ccccn3)nn12	none
CC(Nc1cccc(NC(=O)CO)c1)c1ncc(C(C)(C)C)o1 (stereo not given)	none
O=C(Nc1nncs1)c1cn(-c2ccccc2Br)nn1	mcGAS MS inh 71
CC(C)(C#N)C(=O)Nc1ccnc(Oc2ccccc2Cl)c1	none
CC(=O)Cn1c(=O)c2c(nc3n(CCc4ccccc4)c(C)c(C)n23)n(C)c1=O	none
Cc1cnc(C)c(N(C)C)n1	mcGAS MS inh 93
O=C(Nc1ccnn1C1CCCCC1)c1cc2c(s1)CCC2	none
CCCCOC(=O)N(CCC)OC(=O)Nc1ccccc1	none
CNC(=S)N(CCO)c1ccc(OC)nc1	none
O=C1C(=Cc2ccc(-c3ccccc3)cc2)CS(=O)(=O)c2ccc(F)cc21	none
Cc1cc(C=C2C(=O)NC(=S)NC2=O)c(C)n1CC(F)(F)F	mcGAS MS inh 74
O=C(Cn1cnnn1)Nc1nc(-c2cccc3ccccc23)cs1	none
CC1(C)CC2CC(C)(CN2c2ccc([N+](=O)[O-])cc2C#N)C1 (stereo not given)	none
Cc1ccc(C)c(S(=O)(=O)NN=Cc2ccc3ncccc3c2)c1	none
CC(=NNC(N)=S)C(C)=NNC(N)=S	none
CC(=O)Oc1ccccc1Cn1c(C)c(C(=O)NCC2CC2)sc1=O	none
CCNC(=O)C1(C)CCN1CCC(=O)c1ccc(Br)cc1 (stereo not given)	none
CC(C)CC1CCN(C(=O)c2ccccc2I)C1 (stereo not given)	none
N#Cc1cc2[nH]c3ccccc3c2n(-c2ccc([N+](=O)[O-])cc2)c1=N	none
Cc1cc(Cl)ccc1N=Cc1nc(-c2ccccc2F)oc1O	none
CCOC(=O)c1cc(Cl)nc(Cl)c1C	none
CC(C)C(C)NC(=O)Nc1ccc(-n2cncn2)c(F)c1 (stereo not given)	none
CN(C)c1nc2nonc2nc1NC1CCC1	none
Cc1cc(NC(=O)N(C)C2CCC(C)CC2)ccc1-n1cnnn1 (stereo not given)	none
Cc1c2cccn2cc[n+]1CC(=O)c1ccccc1	none
Cc1nc(-c2cccc(NC(=O)N3CCSCC3)c2)oc1C	none
Cc1ccc(C)c(S(=O)(=O)Oc2ccccc2)c1	none
O=S(=O)(c1ccccc1NC(C1CC1)C1CC1)C(F)(F)F	none
SCc1nc2c3ccccc3ncn2n1	mcGAS MS inh 95
CCOC(=O)c1c(NC(=O)c2cc3ccccc3o2)sc(C(N)=O)c1C	none
COCCc1ccc(-c2csc(NC(=O)c3cc(Cl)c[nH]3)n2)cc1	none
COCCN(Cc1cnc(S(=O)(=O)C(C)C)n1Cc1ccccc1F)C(C)C	none
O=C(O)COc1ccc2ccc(=O)oc2c1	none
CCNC(=O)C1(C)CCCN(CC(=O)c2ccc(Br)cc2)C1 (stereo not given)	none
O=S(=O)(c1ccccc1O)C(F)(F)F	none
CCOCCOC(=O)C1=C(C)N(CC)C(=O)NC1c1ccc([N+](=O)[O-])cc1 (stereo not given)	mcGAS MS inh 98
CC(=O)c1cc(-c2ccccc2)n(CC(=O)O)c1C	none
OCc1cc(O)c2c(O)c3c(O)cccc3c(O[C@@H]3O[C@H](CO)[C@H](O)[C@@H](O)[C@H]3O)c2c1	none
Cn1c(CN2CCN(S(=O)(=O)c3ccc(Cl)s3)CC2)cc(=O)n(C)c1=O	none
Nc1ccc2c(c1)N(S(=O)(=O)c1cccs1)CCC2	none
N[n+]1cnn(CC(=O)c2ccccc2)c1	none
CCOC(=O)C1=C(C)N=c2s/c(=C\c3ccccc3F)c(=O)n2C1/C=C/c1ccccc1 (stereo not given)	none
CNC(=O)c1cccc(NS(=O)(=O)C2=CCCCC2)c1	none
NC(=O)COc1ccc(C(=O)NNC(=O)CN2c3cccc4cccc(c34)S2(=O)=O)cc1	none
Cc1nnc(COC(=O)C2(c3ccc(Br)cc3)CCCC2)o1	none
CCOC(=O)c1c[nH]cc(C)c1=O	none
CN(CC(=O)Nc1ccc(N2CCOCC2)cc1)C(=O)COc1ccccc1C#N	mcGAS MS inh 69
C#CCn1c(=NC(=O)CN2C(=O)CCC2=O)sc2cc(F)ccc21	none
COc1ccc(C2c3c(n[nH]c3-c3ccc(Br)cc3)OC(=N)C2C#N)cc1O (stereo not given)	none
O=S(=O)(CC1CCCO1)Nc1ccc(N2CCCC2)c(Cl)c1 (stereo not given)	none
O=C(NCc1cc(Br)cs1)NCC1CCC1	none
O=C(Nc1ncccc1OC(F)F)c1cccc(Cl)c1Cl	none
CC(C)Cn1c(CN2CCOCC2)nc2c1c(=O)[nH]c(=O)n2C	none
N#Cc1cccc(NC(=O)OCCSc2ncccn2)c1	none
CC1(C)Cc2c(cnn2-c2ccc([N+](=O)[O-])cc2)-c2[nH]c3ccccc3c21	mcGAS MS inh 76
NC(Cc1ccc(F)cc1)c1csc(Nc2ccc(C(F)(F)F)cn2)n1 (stereo not given)	mcGAS MS inh 67
Cc1nc2n(n1)C(=O)C(C(c1cccc(F)c1)N1CC(C)OC(C)C1)S2 (stereo not given)	none
CSc1nc(CN2CCCC2c2cccs2)cc(=O)[nH]1 (stereo not given)	none
COCCN(Cc1ccco1)S(=O)(=O)Cc1cccc(C)c1	mcGAS MS inh 89
O=c1c(O)c(-c2ccccc2)[nH]c2ccccc12	none
CCn1c(C2CCCNC2)nn(Cc2cn3cccc(C)c3n2)c1=O (stereo not given)	none
O=c1c(O)c(-c2ccc(O)c(O)c2)oc2c(O[C@@H]3O[C@H](CO)[C@H](O)[C@@H](O)[C@H]3O)c(O)cc(O)c12	none
COc1ccc(S(=O)C(C)c2ncc(C(C)(C)C)o2)cc1OC (stereo not given)	mcGAS MS inh 68
Cc1ccccc1C(=O)Nc1c2c(nn1C(C)(C)C)CS(=O)C2 (stereo not given)	none
CCN1C(=O)C(=Cc2cc(C)n(CC(F)(F)F)c2C)SC1=S	none
COc1cc(-c2ccc(NN=C3C=Cc4c(S(=O)(=O)O)cc(S(=O)(=O)O)c(N)c4C3=O)c(OC)c2)ccc1NN=C1C=Cc2c(S(=O)(=O)O)cc(S(=O)(=O)O)c(N)c2C1=O	mcGAS MS inh 98
CCn1cc(C(=O)O)c(=O)c2cnc(N3CCCC3)nc21	mcGAS MS inh 78
CCOC(=O)C1CCN(c2cc(-c3nc(-c4ccccc4)no3)c3ccccc3n2)CC1	none
